Test results: PubChem BioAssay (NCI)
Compounds without any hit were thinned out: in the full panel of roughly 83,000, 20% have a hit.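 Percent growth is the endpoint: 0 to 100 indicates growth inhibition (40 means 60% inhibition), 0 means no net growth, and negative values indicate cell death.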 Values without a mark were called inactive. The source made the active and inactive calls.

System: SW-620 colon
Assay: NCI-60 one-dose screen, 48 h (100 = growth as untreated, 0 = no growth, -100 = all killed)
Conditions: 10 µM unless noted
Procedure: Growth inhibition of the SW-620 human tumor cell line is measured as a screen for anti-cancer activity. Cells are grown in 96 well plates and exposed to the test compound for 48 hours. Compounds are tested at a single concentration, which is 10^-5 M for most compounds. The reported endpoint is percent growth (GI% or GIPRCNT), where numbers from 0 - 100% represent growth inhibition, and numbers from -100% - 0 represent cell death. For example, a value of 40 represents 60% growth inhibition. A value of 0 means no net growth occurred over the course of the experiment. A value of -40 indicates 40% of cells at the beginning of the experiment died by the end of the experiment. A value of -100 means all cells are dead at the end of the experiment.
NCI-60 Human Tumor Cell Lines Screen was performed using the standard one-dose NCI protocol, which is described in more detail at https://dtp.cancer.gov/discovery_development/nci-60/default.htm.
Compounds with GIPRCNT values below 10 were considered active. Activity score was based on GIPRCNT using the following formula: […]
Score is 0 for GIPRCNT values of 100 or above, 50 for GIPRCNT values of 0, and 100 for GIPRCNT values of -100.

Row | SMILES | growth
1 | Cn1cc(-c2csc(-c3cn(C)c4ncccc34)n2)c2cccnc21 | 92.4%
2 | Nc1nc(SCC2(CCl)COC2)c2[nH]cnc2n1 | 99.8%
3 | COc1ccc(-c2cc(Cc3cccs3)c(=O)n(Cn3cncn3)n2)cc1 | 110%
4 | COc1ccc2c(c1)C(=O)c1c-2c(OCCN(C)C)nc2cc(OC)ccc12 | -45.8% (active)
5 | NCCCc1nnc(CCC(=O)c2nc3ccccc3[nH]2)o1 | 108%
6 | CO[C@H]1/C=C/O[C@@]2(C)Oc3c(C)c(O)c4c(O)c(c(/C=N/N5CCN(C)CC5)c(O)c4c3C2=O)NC(=O)/C(C)=C\C=C\C(C)[C@H](O)[C@@H](C)[C@@H](O)[C@@H](C)[C@@H](OC(C)=O)[C@@H]1C (stereo not given in full) | 107%
7 | COc1ccc(-c2c(-c3cc(OC)c(OC)c(OC)c3)noc2N)cc1 | 21.7%
8 | c1ccc2cc(C[n+]3ccn(CCCCCCCn4cc[n+](Cc5ccc6ccccc6c5)c4)c3)ccc2c1 | 74.2%
9 | COc1cc(OC)c2sc(-c3ccc(-n4cncc4-c4ccc(N)cc4)cc3)nc2c1 | 91.2%
10 | CCC(CCC(C)C1CCC2C3CC=C4CC(O)CCC4(C)C3CCC12C)C(C)C (stereo not given) (tested in a mixture with another compound) | 104%
11 | COc1ccc(/C=C/C(=O)Nc2cccnc2Nc2ccc(F)cc2)cc1 | 106%
12 | CC1=C(C(=O)Nc2ccccc2)C(c2ccc3c(c2)OCCO3)NC(=O)N1 (stereo not given) | 105%
13 | Cn1cnc([N+](=O)[O-])c1S(=O)(=O)Oc1ccc(Cl)cc1 | -31% (active)
14 | CC(C)COCC(CN(Cc1ccccc1)c1ccccc1)N1CCCC1 (stereo not given) | 70.1%
15 | O=C(Nc1ccc(Cl)cc1Cl)Nc1ccc(-c2cccnc2)cc1N1CCC(CO)CC1 | 17.6%
16 | O=C(/C=C/c1ccccc1Cl)c1ccc(O)cc1 | 40.9%
17 | Cc1cc(=O)n2n1-c1ccc(Cl)cc1NC(=O)C2 | 109%
18 | COC(=O)CCC1=C(C)C(C)=N/C1=C\c1[nH]c(-c2ccc[nH]2)cc1OC | 7.46% (active)
19 | CCOC(=O)/C=C(/C)Sc1cc(O)c2ccccc2c1O | -40.2% (active)
20 | CC12CCCCC1C(C(N)=O)C(=O)O2 (stereo not given) | 104%

Row | SMILES | growth
21 | COc1cc(C2NC(c3ccc(Cl)cc3)C(C)/C(=N/NC(N)=S)C2C)cc(OC)c1OC (stereo not given) | 106%
22 | Cn1c(N)c(N=O)c(=O)[nH]c1=O | 107%
23 | CC(C)[C@H]1CC[C@H]2[C@@H](CC[C@H]3[C@](C)(CN)CCC[C@]23C)C1 | -12.2% (active)
24 | COc1ccc2nccc(/C=C/c3ccnc4ccc(OC)cc34)c2c1 | 104%
25 | Cn1cc(-c2csc(-c3cn(C)c4ncccc34)n2)c2cc(Br)cnc21 | 89.4%
26 | O=C(OC[C@H]1O[C@H](OC(=O)c2cc(O)c(O)c(OC(=O)c3cc(O)c(O)c(O)c3)c2)[C@H](OC(=O)c2cc(O)c(O)c(OC(=O)c3cc(O)c(O)c(O)c3)c2)[C@@H](OC(=O)c2cc(O)c(O)c(OC(=O)c3cc(O)c(O)c(O)c3)c2)[C@@H]1OC(=O)c1cc(O)c(O)c(OC(=O)c2cc(O)c(O)c(O)c2)c1)c1cc(O)c(O)c(OC(=O)c2cc(O)c(O)c(O)c2)c1 | 47.5%
27 | CN1CCN(Cc2ccc(NC(=O)c3[nH]ncc3Nc3ccnc4ccnn34)cc2)CC1 | 70.1%
28 | Cc1nc2c(O)cccc2cc1CO | 108%
29 | Clc1ccc2nc(Cl)c3ccccc3c2c1 | 78.3%
30 | Cc1c(C(N)=O)sc2c1C(=O)N(Cc1ccccc1)C1=NN=C(c3ccc(Cl)cc3)CN12 | 57.5%
31 | O=C(O)c1ccc(NC(=O)c2cccc(Nc3ccnc(C(F)(F)F)c3)c2)cc1 | 103%
32 | COc1cc2c(C#N)n3c(c2cc1OC)C(=O)C(c1ccccc1)Oc1ccccc1-3 (stereo not given) | 87.6%
33 | CCN(CC)CCNc1ccc(Cl)cc1Cl | 104%
34 | O=C(NCCc1ccccc1)C1CCC(=O)N1Cc1ccc(Br)cc1 (stereo not given) | 97.5%
35 | O=C(CCc1nnc(SCc2ccccc2)s1)c1nc2ccccc2[nH]1 | 107%
36 | CC(C)c1nc(N(C)S(C)(=O)=O)nc(-c2ccc(F)cc2)c1/C=C/[C@@H](O)C[C@@H](O)CC(=O)O | 107%
37 | CCCCCCOc1ccc(/C=N/NC(N)=S)cc1 | 23.3%
38 | COc1cc2cn3c4ccc(O)cc4nc(N)c3c2cc1OC | 26.1%
39 | O=C(Nc1cccc(C(F)(F)F)c1)Nc1ccc(OCc2nnc(-c3ccc(Cl)cc3)o2)c(F)c1 | 71.8%
40 | CCCOc1ccc2c(c1)CC[C@@H]1[C@@H]2CC[C@@]2(C)[C@H]1CC[C@]2(C)O | 53.8%
